Measured values from PubChem BioAssay (NCATS).
Records with an inconclusive call do not appear. Values without a mark were called inactive. Activity calls are given as the source filed them. The call rests on the fitted dose curve; in most records, active means well fitted cell-killing curve with a large enough effect; inconclusive means small, poorly fitted or top-dose-only effect, or effect the other way; inactive means no such curve, though single readings can be large or run the other way.

Assay: Quantitative High-Throughput drug screen in 47 multiple myeloma cell lines against the NCATS MIPE library collection: KMS11_JCRBsus cell viability assay (AID 1919873); further: nearly all actives have a fitted effect of over 50% in size
Conditions: KMS11 myeloma viability, CellTiter-Glo ATP luminescence, 48 h; series mostly up to 45.8 µM; viability (% of control): at the top concentration
Excerpt: PI: Beverly A. Mock Ph.D.
Laboratory of Cancer Biology and Genetics,
Center for Cancer Research, National Cancer Institute,
National Institute of Health, Bethesda, Maryland
Drug resistance and disease progression are common in multiple myeloma (MM) patients, underscoring the need for new therapeutic combinations. […] We hypothesized that effective combinations would reduce MYC expression and enhance p16 activity. […] These preclinical data identify potentially useful drug combinations for evaluation in drug-resistant MM and reveal potential mechanisms of combined drug sensitivity.
Described herein is the primary MIPE qHTS used to cherrypick compounds. Validated compounds were then further tested for potential synergistic activiy.
[1] Peat TJ, Gaikwad SM, Dubois W, Gyabaah-Kessie N, Zhang S, Gorjifard S, Phyo Z, Andres M, Hughitt VK, Simpson RM, Miller MA, Girvin AT, Taylor A, Williams D, D'Antonio N, Zhang Y, Rajagopalan A, Flietner E, Wilson K, Zhang X, Shinn P, Klumpp-Thomas C, McKnight C, Itkin Z, Chen L, Kazandijian D, Zhang J, Michalowski AM, Simmons JK, Keats J, Thomas CJ, Mock BA. Drug combinations identified by high-throughput screening promote cell cycle transition and upregulate Smad pathways in myeloma. Cancer Lett. 2023 Aug 1;568:216284. doi: 10.1016/j.canlet.2023.216284. Epub 2023 Jun 24. PMID: 37356470; PMCID: PMC10408729.
SEQUENCE No. (e.g., 1, 2, 3, etc.); […] (e.g., Cells, Incubation, Reagent, etc.); VALUE and DESCRIPTION.
1; Cells; 5 uL; white, solid bottom 1536-well Greiner assay plate.
2; Compounds; 23 nL; Kalypsis pin tool (Wako USA) equipped with a 1536-well pin head to transfer to the assay plates.
3; Incubation; 48 hours; 37C incubation.
4; Reagent;5uL; CellTiter Glo (Promega).
5; Detector; 425V; Luminescence; Viewlux PerkinElmer.
NOTES (numbers refer to Sequence numbers above)
1. The cell-based screening methods employed in this study were like those previously published. Briefly, the corresponding myeloma cell lines were screened in 1,536-well plates with 500 cells, 5-uL per well for inhibition of cell viability (assessed by measuring ATP levels with CellTiterGlo).
2. NCATS MIPE 4.0 library of approved and investigational drugs were added using the Kalypsis pin tool. Wells treated with DMSO only for 100% viability and media only for 0% viability were used as controls.
3. The assay plates were covered and incubated for 48 hours in a 37C, 5% CO2 incubator with controlled humidity.
4. After 48 hours, CellTilter-GloTM luminescent substrate mix (Promega) reagent was added to the assay plate and plates we incubated for 5 min at room temperature.
5. Signal was measured as median relative luminescence units on a ViewLux (PerkinElmer) multiplate reader.
[1] Heske CM, Davis MI, Baumgart JT, Wilson K, Gormally MV, Chen L, Zhang X, Ceribelli M, Duveau DY, Guha R, Ferrer M, Arnaldez FI, Ji J, Tran HL, Zhang Y, Mendoza A, Helman LJ, Thomas CJ. Matrix Screen Identifies Synergistic Combination of PARP Inhibitors and Nicotinamide Phosphoribosyltransferase (NAMPT) Inhibitors in Ewing Sarcoma. Clin Cancer Res. 2017 Dec 1;23(23):7301-7311. doi: 10.1158/1078-0432.CCR-17-1121. Epub 2017 Sep 12. PMID: 28899971; PMCID: PMC6636827.
Potency means the concentration at half of the fitted maximal effect.

Compound | Potency | viability (% of control)
COc1cc2nccc(Oc3ccc(NC(=O)C4(C(=O)Nc5ccc(F)cc5)CC4)cc3)c2cc1OC | 20.9 µM (active) | –
CCC1=C[C@@H]2CN(C1)Cc1c([nH]c3ccccc13)[C@@](C(=O)OC)(c1cc3c(cc1OC)N(C)[C@@H]1[C@@](O)(C(=O)OC)[C@H](OC(C)=O)[C@]4(CC)C=CCN5CC[C@]31[C@@H]54)C2 | 0.0083 µM (active) | –
CC(C)c1cnn2c(NCc3ccccc3)cc(N[C@@H](CO)[C@H](O)CO)nc12 | 0.148 µM (active) | –
CCC[C@H](NC(=O)C(C#N)=Cc1cccc(Br)n1)c1ccccc1 | 2.96 µM (active) | –
COc1cccc(Nc2c(C(N)=O)cnc3c(C)cc(S(=O)(=O)c4cccc(C(=O)N(C)C)c4)cc23)c1 | – | 75.9% [at 23.2 µM]
O=C(O)c1ccc2cc(-c3ccc(O)c(C45CC6CC(CC(C6)C4)C5)c3)ccc2c1 | 1.48 µM (active) | –
O=C(O)Cn1nnc(-c2cc(N3CCC(Oc4cc(F)ccc4Br)CC3)no2)n1 | – | 133%
COC(=O)Nc1nc2ccc(C(=O)c3ccc(F)cc3)cc2[nH]1 | 0.296 µM (active) | –
O=C(Nc1cn[nH]c1-c1nc2ccc(CN3CCOCC3)cc2[nH]1)NC1CC1 | 1.32 µM (active) | –
COc1c(OCCCN2CCOCC2)ccc2c3n(c(=NC(=O)c4cnc(N)nc4)nc12)CCN3 | 0.0323 µM (active) | –
CC(C)(O)CCc1ccc(OCc2cc(-c3cccc(OC(F)F)c3)c3ncccc3c2)cc1 | – | 123%
COCCOc1ccc2c(c1)ncn2-c1ccc2cccc(N3CCC(N)CC3)c2n1 | 5.26 µM (active) | –
NC(=O)c1c(OCc2c(F)cc(Br)cc2F)nsc1NC(=O)NCCCCN1CCCC1 | 20.9 µM (active) | –
COc1cc(=C2C=c3ccccc3=N2)[nH]c1=Cc1[nH]c(C)cc1C | 1.05 µM (active) | –
Cc1[nH]nc2ccc(-c3cncc(OC[C@@H](N)Cc4ccccc4)c3)cc12 | 1.18 µM (active) | –
COc1cc(C(=O)NS(=O)(=O)c2ccccc2C)ccc1Cc1cn(C)c2ccc(NC(=O)OC3CCCC3)cc12 | 7.43 µM (active) | –
CC(C)CC(=O)Nc1n[nH]c2c1CN(C(=O)C1CCN(C)CC1)C2(C)C | 1.48 µM (active) | –
CC(=O)Nc1sc2c(c1-c1nc3ccccc3s1)CNC2 | 13.2 µM (active) | –
Cc1cc(CN2CCN(c3c(Br)cnc4nc(-c5ccc(N6CCN(C)CC6)cc5)[nH]c34)CC2)no1 | 1.05 µM (active) | –
CC(=O)c1c(C)c2cnc(Nc3ccc(N4CCNCC4)cn3)nc2n(C2CCCC2)c1=O | 20.9 µM (active) | –

Compound | Potency | viability (% of control)
CN[C@H]1CCc2cc(OC)c(OC)c(OC)c2-c2ccc(OC)c(=O)cc21 | 0.0013 µM (active) | –
CC(C)c1nn(-c2c(Cl)cccc2Cl)c2nc(Cc3ccc(OCCO)cc3)[nH]c(=O)c12 | 0.0526 µM (active) | –
Nc1ccc(C(=O)c2cc3c(ccc4ccccc43)[nH]2)cc1 | 0.743 µM (active) | –
Cc1[nH]c2ccccc2c1CCNCc1ccc(C=CC(=O)NO)cc1 | 0.0662 µM (active) | –
Nc1ncnc2c1c(-c1cccc(OCc3ccccc3)c1)cn2C1CC(CN2CCCC2)C1 (stereo not given) | 0.372 µM (active) | –
c1nc2nc(Nc3ccc(N4CCOCC4)cc3)nc(NC3CCCCC3)c2[nH]1 | 5.26 µM (active) | –
CC(C)c1cc(C(=O)N2Cc3ccc(CN4CCN(C)CC4)cc3C2)c(O)cc1O | 0.105 µM (active) | –
O=C(C=Cc1cccc(S(=O)(=O)Nc2ccccc2)c1)NO | 1.21 µM (active) | –
CCc1c2c(nc3ccc(O)cc13)-c1cc3c(c(=O)n1C2)COC(=O)[C@]3(O)CC | 0.662 µM (active) | –
CNC(=O)CN1CCC(Oc2cc3c(Nc4cccc(Cl)c4F)ncnc3cc2OC)CC1 | 0.0372 µM (active) | –
Fc1cc(-c2cccc3ncc(-c4cnn(C5CCNCC5)c4)nc23)cc(F)c1CN1CCOCC1 | 9.35 µM (active) | –
Cc1ccc(-c2ncn(-c3ccc(Nc4nccc(-c5cccc(N6CCOCC6)c5)n4)cc3)n2)cn1 | 0.0743 µM (active) | –
COc1ccc(C=Cc2cc(OC)c(OC)c(OC)c2)cc1O | – | 4.98%
CC1(C)O[C@@H]2C[C@@H]3[C@H]4C[C@@H](F)C5=CC(=O)C=C[C@]5(C)[C@@]4(F)[C@@H](O)C[C@]3(C)[C@]2(C(=O)CO)O1 | 0.0042 µM (active) | –
Cc1cc(C(=O)N2CCN(c3cccc(Cl)c3)CC2)n(-c2ccccc2)n1 | 0.148 µM (active) | –
CC(NCc1ccc2c(c1)nc(NC(=O)c1ccc(-c3cn[nH]c3)s1)n2CC(C)(C)O)C(C)(C)C (stereo not given) | 0.209 µM (active) | –
OCc1ccc(-c2ccc(-c3ccc(CO)s3)o2)s1 | 11.8 µM (active) | –
Cn1c(CNc2ccc(C(=N)N)cc2)nc2cc(C(=O)N(CCC(=O)O)c3ccccn3)ccc21 | – | 107% [at 23.2 µM]
COc1cc2c(Nc3ccc(NC(=O)c4ccccc4)cc3)ncnc2cc1OCCCN1CCOCC1 | 10.5 µM (active) | –
CCS(=O)(=O)c1cccc(-c2cc(C(=O)NC3CCN(C)CC3)c(C)c3[nH]c4ncc(C)cc4c23)c1 | 0.526 µM (active) | –
